# Results published in PubChem BioAssay (NCI).
# “And” between values parts separate entries of the source, which are not always exact repeats. Identical values can stand only once. Compounds without any hit were thinned out: in the full panel of roughly 79,000, 15% have a hit. Unmarked numbers belong to inactive results. The source made the active and inactive calls. Rule as the data show it: active = growth inhibition above about 70%; inactive = the rest.
# Columns and labels:
# [1] = NCI Yeast Anticancer Drug Screen. Data for the rad50 strain (AID 155);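 also: 0% = growth of vehicle-only cultures of the same strain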; conditions: S. cerevisiae rad50 strain growth inhibition, active compounds read high; at 50.0 µM unless noted
# How it was run: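 Growth of the mutant yeast was measured after compound exposure and referenced to vehicle-treated cultures.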
# [2] = NCI Yeast Anticancer Drug Screen. Data for the mec2-1 strain (AID 157); conditions: S. cerevisiae mec2-1 strain, active compounds read high; at 50.0 µM unless noted
# How it was run: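 Using mec2-1 yeast: add compound, measure growth, express inhibition versus vehicle-treated cultures.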
# [3] = NCI Yeast Anticancer Drug Screen. Data for the sgs1 mgt1 strain (AID 161);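 also: 0% = growth of cultures given vehicle only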; conditions: S. cerevisiae sgs1 mgt1 strain, active compounds read high; at 50.0 µM unless noted
# How it was run: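 Percent growth inhibition was derived by comparing compound-exposed mutant yeast with vehicle-exposed cultures. The strain carries alterations in DNA damage repair.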
# [4] = NCI Yeast Anticancer Drug Screen. Data for the cln2 rad14 strain (AID 165);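 also: 0% = growth equal to vehicle treated cultures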; conditions: S. cerevisiae cln2 rad14 strain, active compounds read high; at 50.0 µM unless noted
# How it was run: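 Yeast strain cln2 rad14, bearing defects in cell cycle control and DNA repair, serves as the test system; values reflect growth inhibition compared with vehicle.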
# [5] = NCI Yeast Anticancer Drug Screen. Data for the bub3 strain (AID 167); conditions: S. cerevisiae bub3 mutant strain, active compounds read high; at 50.0 µM unless noted
# How it was run: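 Whole-cell yeast assay. The mutant strain was incubated with compounds, and growth inhibition was determined by comparison with vehicle-treated cells.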
# [6] = NCI Yeast Anticancer Drug Screen. Data for the mlh1 rad18 strain (AID 175); conditions: S. cerevisiae mlh1 rad18 strain growth inhibition, active compounds read high; at 50.0 µM unless noted
# How it was run: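 Steps: expose repair-defective yeast to compound; measure growth; express inhibition against vehicle-treated controls.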
Structure (SMILES),growth inhibition [1],growth inhibition [2],growth inhibition [3],growth inhibition [4],growth inhibition [5],growth inhibition [6]
O=CC(=O)C(O)C(O)C(O)CO (stereo unspecified),9.5%,22.9%,26.2%,-0.05%,-4.95%,19.4%
CC(=O)Nc1ccc(NCC(=O)Nn2cnc3ccc(S(=O)(=O)Nc4ccc(NC(C)=O)cc4)cc3c2=O)cc1,5.55%,-18.1%,16.6%,20.9%,-0.6%,6.95%
CCOC(=O)/C(C#N)=C/c1cccc([N+](=O)[O-])c1,4.9%,4.8%,7.05%,-11.6%,34.1%,31.2%
CCCCCSC(=O)C(N)=O,10.9%,7.45%,6.7%,-25.8%,-7.45%,4%
O=C(O)/C=C(/CC(=O)O)C(=O)O,-34.9%,-11.3%,-17.2%,0.35%,-27.8%,-7.45%
Cc1nc(N(C)C)oc(=O)c1CCc1ccccc1,-5.8%,3.8%,-0.9%,0.2%,6.9%,8.9%
C=C1C(=O)OC2C3[C@@]4(C)O[C@H]4[C@H]4O[C@@]34[C@](C)(O)CC(OC(C)=O)[C@@H]12 (stereo partly specified),-16.4%,-30.6%,-7.3%,-7.45%,-24.4%,-22.1%
CC(=O)OCC1OC(n2c(-c3ccc(C)cc3)cc(-c3ccco3)c(C#N)c2=O)C(OC(C)=O)C(OC(C)=O)C1OC(C)=O (stereo unspecified),10.6% and -5.75%,10.6% and -5.75%,20.6% and 4.95%,13.5% and -16.8%,27.4% and -4.4%,14.4% and 9.7%
COc1ccc(-c2cc(-c3ccco3)c(C#N)c(=O)[nH]2)cc1,3.95%,6.2%,14.2%,14.2%,8.65%,27.3%
Cc1nc2ccncc2[nH]1,-7.7%,-1.3%,-17.4%,0.05%,-10.6%,-8.2%
O=C(O)/C=C1\NC(=O)NC1=O,16.1%,-5.1%,11.8%,6.1%,5.75%,33%
Cc1nc2[nH]ncc2c(=O)n1-c1ccccc1Cl,6%,-4.1%,5.95%,5.35%,3.75%,9%
CCOC(=O)Cn1cncc1C,-33.6%,-6.6%,-13.5%,-73.6%,-3.4%,-7.1%
O=C(O)CC(c1ccccc1)C(CC(=O)O)c1ccccc1 (stereo unspecified),-3.8%,8.75%,17.6%,17.2%,5.95%,9.85%
O=C(O)C1CCC(=O)N1Cc1c[nH]c2ccccc12 (stereo unspecified),-2.2%,-7.4%,-10.2%,-0.15%,15.4%,-10.8%
CCN(CC)CCNc1ccc(COC(=O)NC)c2sc3ccccc3c(=O)c12,3.9%,-2.4%,-8.3%,-12.2%,-17.4%,-58.9%
COc1ccc(NC(C)=O)cc1,24.8%,3.2%,2.7%,13.8%,11.8%,-11.1%
Cc1ccc(C(=O)/C=C/c2cccc3ccccc23)cc1,16.1%,3.65%,21.5%,4.25%,9.95%,3.95%

Structure (SMILES),growth inhibition [1],growth inhibition [2],growth inhibition [3],growth inhibition [4],growth inhibition [5],growth inhibition [6]
Cc1cc(=O)[nH]c(NNC(C#N)c2cccc([N+](=O)[O-])c2)n1 (stereo unspecified),-18.5%,-11.1%,-31.1%,-12.8%,-7.4%,-39.5%
CC(=O)C[n+]1ccccc1,-9.85%,-9%,-1.75%,3.75%,15.6%,14.2%
CC(C)COC(c1ccc2c(c1)OCO2)C(C)Br (stereo unspecified),34.5%,39.5%,22.4%,0.3%,48.5%,58.5%
COc1cc(Br)c(CC(NC=O)c2ccc(OC)c(OC)c2OC)cc1OC (stereo unspecified),0.4%,-0.1%,-6.95%,-7.8%,-1.5%,23.9%
CC(C)(CO)CNC(=O)C(C)(C)CO,7.8%,14.1%,-5%,21.1%,16.8%,-4.4%
c1ccc2c3c([nH]c2c1)CCCC3,-1.6%,1.2%,-10.2%,-31.4%,11.5%,-1.25%
Clc1cccc(C2ON=C(c3ccccc3)N2C23CC4CC(CC(C4)C2)C3)c1Cl (stereo unspecified),10.3%,-6.55%,7.95%,-13.5%,-4%,-3.95%
CCCCCCN(CCCCCC)CC(O)c1cc(-c2ccc(Cl)cc2)nc2c(Cl)cccc12 (stereo unspecified),-21.2%,-8.05%,18.4%,-0.35%,-9.5%,19.9%
CCn1c2ccccc2c2ccccc21,27.2%,-6%,-10.2%,13.8%,-8.15%,17.4%
CC(C)(C)C(=O)CC(=O)C(F)(F)C(F)(F)C(F)(F)F.CC(C)(C)C(=O)CC(=O)C(F)(F)C(F)(F)C(F)(F)F.CC(C)(C)C(=O)CC(=O)C(F)(F)C(F)(F)C(F)(F)F.[La],2.85%,-0.9%,-3.95%,-8.85%,-3.95%,18.8%
O=C(O)COc1ccc(F)cc1F,-22.5%,-3.05%,1.65%,-31.4%,0.95%,-16.4%
Cc1cccc(C)c1NS(=O)(=O)c1ccc(Cl)cc1,91.8% (active),84.4% (active),68.7%,91.7% (active),94% (active),90.4% (active)
O=C(c1ccc(-c2ccccc2)cc1)C(O)c1ccc(-c2ccccc2)cc1 (stereo unspecified),7.55%,0.4%,2.65%,-5.35%,1.2%,4.65%
N#CC(C#N)N=O (tested in a mixture with another compound),-4.1%,-15.3%,-15.2%,-19.7%,-6.9%,-6.25%
O=C(N/N=C(\c1nc2ccc(Cl)cc2[nH]c1=O)C(O)c1ccccc1Cl)c1ccncc1 (stereo unspecified),16.6%,20%,8.7%,18.7%,30.9%,37%
COc1cc(OC)c(-c2cc(=O)c3c(OC)c(OC)c(OC)c(OC)c3o2)cc1OC,-2.95%,-3.8%,-2.8%,-44%,36.2%,-21.1%
COc1cc([C@@H]2c3cc4c(cc3[C@H](OC3OC5COC(c6ccco6)OC5C(O)C3O)C3COC(=O)[C@@H]32)OCO4)cc(OC)c1OC (stereo partly specified),7.25%,18.8%,7.6%,17.9%,0.2%,-42%
N#CC(C(=O)CCC(=O)C(C#N)c1ccccc1)c1ccccc1 (stereo unspecified),-26.4%,-14.8%,1.2%,5.9%,6.45%,-6.4%
